# From PubChem BioAssay
# Rows were chosen to be rich in hits. Some 7% of all compounds tested hit in one or more screens of this group.
# ADAM17 inh = inhibitors of human ADAM17; P78536; recombinant ADAM17, EDANS/DABCYL FRET peptide cleavage; inhibition, % at 6.95 µM; 370,000 tested, 0.83% active;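 active = inhibition above the mean of compounds lying between control limits plus 3 SD, set per campaign, cut at about 8.5% in these data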;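 note: 0% = DMSO-only wells as the low control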
# rCAG RNA binder = binds r(CAG) RNA repeats; r(CAG) RNA repeat, TO-PRO-1 dye displacement fluorescence; inhibition, % at 3 µM; 370,000 tested, 1.3% active; AID 651821;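 active = inhibition above the plate cutoff, the mean of all test compounds on that plate plus 3 SD, cut at about 35% in these data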;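 note: 0% = DMSO alone and 100% = 100 µM mitoxantrone as full dye displacement; higher means more dye released from RNA so lower well fluorescence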
# KLK7 zymogen act = activates the human kallikrein-7 zymogen; purified proKLK7, EDANS-DABCYL substrate fluorescence; 100% is mature enzyme control, 0% vehicle; P49862; activation, % at 7 µM; 370,000 tested, 0.9% active;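 active = activation above the mean of all tested compounds plus 3 SD, computed per campaign excluding outliers beyond control limits, cut at about 13% in these data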
# Target sequence (P49862 whole entry, looked up): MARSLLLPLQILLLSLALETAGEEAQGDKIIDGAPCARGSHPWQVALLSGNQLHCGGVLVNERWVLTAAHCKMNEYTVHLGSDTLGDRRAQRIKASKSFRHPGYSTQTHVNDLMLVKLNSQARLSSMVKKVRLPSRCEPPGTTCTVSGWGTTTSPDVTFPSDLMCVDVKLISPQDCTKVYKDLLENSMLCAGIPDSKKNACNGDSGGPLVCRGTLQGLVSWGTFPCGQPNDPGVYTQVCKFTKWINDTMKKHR
# AHR activator = activators of human aryl hydrocarbon receptor | P35869 | AHR-responsive luciferase reporter cells, luminescence | activation, % at 5 µM | 320,000 tested, 2.5% active | AID 2796; in the data active = activation above about 47%;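 note: 0% = vehicle wells and 100% = reference agonist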
# ADAM10 inh = inhibits human ADAM10; O14672; recombinant ADAM10, EDANS/DABCYL FRET peptide cleavage, 3 h; inhibition, % at 7 µM; 370,000 tested, 0.62% active;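 active = inhibition above a per-campaign cutoff equal to the mean of compounds falling between control-based bounds plus 3 SD, cut at about 20% in these data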;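 note: 0% = DMSO wells while the 100% control is not disclosed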
# GRIN3A LBD mod = modulates the human NR3A ligand-binding domain. AID 1259313. Tm shift relative to glycine control, % at 25 µM. NR3A LBD differential scanning fluorimetry, Tm shift; 0% = protein alone, 100% = glycine-bound protein. 340,000 tested, 2.5% active;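 active = melting temperature shift of at least 10% of the positive control shift, at one fixed dose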
# proKLK7 act conf = proKLK7 activation, confirmation. shares compounds with KLK7 zymogen act. 3,200 tested, 68% active. purified proKLK7, EDANS-DABCYL substrate fluorescence; scaled: vehicle 0, mature enzyme 100. activation, % at 7 µM. AID 686949;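 active = activation, as change over the incubation, above the mean of all tested compounds plus 3 SD, cut at about 13% in these data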
# EDANS interfere = counter-screen for kallikrein-7 activators: EDANS-DABCYL optical interference | EDANS-DABCYL substrate fluorescence interference, no enzyme, 4 h; solvent 0%, active enzyme control 100% | activation, % at 7 µM | 3,200 tested, 80% active | shares compounds with KLK7 zymogen act;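 active = activation above the all-compound mean plus 3 SD, ignoring values outside control-based bounds, cut at about 4.8% in these data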;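 note: value is the 4 h activation minus the activation read at time zero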
# K7 EDANS ctr = counter-screen for kallikrein-7 activators: EDANS-DABCYL interference, dose response; AID 720493; 250 tested, 20% active; EC50, µM; EDANS-DABCYL peptide fluorescence interference, no enzyme; shares compounds with KLK7 zymogen act;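 active = compounds that raise the fluorescence signal in this interference counterscreen, with EC50 at or below 10 µM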;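 note: intact quenched peptide substrate alone read at 355 nm excitation and 520 nm emission; signal is fluorescence gain from T0 to T4 after four hours at room temperature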
# An asterisk follows results filed as active; i = inactive; nt = no result given.
SMILES,ADAM17 inh,rCAG RNA binder,KLK7 zymogen act,AHR activator,ADAM10 inh,GRIN3A LBD mod,proKLK7 act conf,EDANS interfere,others
Cc1nc(-c2cccnc2)sc1C(=O)Nc1ccc(F)cc1F,0,0,0,8,12,2,nt,nt,
O=C1NN(c2ccc(Br)cc2)C(=O)/C1=C\c1ccc(O)cc1O,-162,46*,157*,13,-367,28*,181*,196*,
COc1ccc(-c2cc(C(F)(F)F)nc(SCC(=O)N(C)Cc3cn(C)nc3C)n2)cc1OC,-113,-8,32*,-1,-345,-3,3,1,
O=C(c1ccco1)N1CCN(c2c(-c3ccccc3)c3cc(Cl)ccc3[nH]c2=O)CC1,-23,3,-40,5,-46,-18,nt,nt,
Cc1ccc(S(=O)(=O)N2[C@H](CC(=O)c3ccc(F)cc3)OC[C@@H]2C)cc1,-1,4,1,nt,-9,nt,nt,nt,
Cc1ccc(C2OC34CCCCCC3C(C#N)(C(=N)O4)C2(C#N)C#N)cc1 (stereo not given),-309,5,16*,1,i,-5,29*,34*,
N=c1c(C(=O)NCC2CCCO2)cc2c(=O)n3ccccc3nc2n1C1CCCCC1 (stereo not given),i,-1,35*,2,i,-4,6,3,
O=C(O)CCCCCNS(=O)(=O)c1ccc2c3c(cccc13)C(=O)N2,-367,6,63*,nt,i,2,61*,69*,
CCOC(=O)c1c(-c2ccccc2)oc2ccc(OCC(=O)NNC(=O)CCC(=O)O)cc12,-283,22,2,nt,i,-1,nt,nt,
Cc1ccc(-n2[nH]c(C)c(C=Nc3ccc4[nH]c(=O)[nH]c4c3)c2=O)cc1,-6,7,379*,14,-17,-17,443*,407*,
CC(=O)Nc1ccc(NC(=O)COc2ccc(-c3ccc(C#N)cc3)cc2)cc1,-5,3,-1,2,-7,1,nt,nt,
C[C@H](CO)N1C[C@H](C)[C@@H](CN(C)S(=O)(=O)c2cccs2)Oc2ccc(NC(=O)Nc3ccccc3)cc2C1=O,4,7,1,0,13,-6,nt,nt,
O=C(O)CCc1nn2c3ccccc3nc2n(CCN2CCCCC2)c1=O,-67,4,57*,1,-226,0,15*,13*,K7 EDANS ctr=i
Cc1cccc(-n2c3nc(=O)[nH]c(=O)c-3cc3c(C)nn(-c4ccccc4)c32)c1C,i,-4,14*,1,i,1,46*,58*,
COC(=O)[C@@]1(Cc2ccccc2)[C@H]2c3cc(C(=O)N4CCCC4)n(Cc4ccsc4Br)c3C[C@H]2CN1C(=O)c1ccccc1,3,4,0,3,2,nt,nt,nt,
COc1ccc(C2Nc3ccccc3C(=O)N2NS(C)(=O)=O)cc1OC (stereo not given),-210,0,59*,8,i,-1,22*,13*,K7 EDANS ctr=i
COc1ccc(/C=C/C(O)=C2/C(=O)NC3(C)CC2c2ccccc2O3)c(OC)c1OC (stereo not given),-1,-1,15*,4,-1,2,15*,10*,K7 EDANS ctr=>70
COC(=O)[C@]12C[C@H](CC(=O)NCCCN3CCCC3=O)C(=O)N(CCc3ccc(OC)c(OC)c3)C1=C[C@H](C(C)(C)C)O[C@@H]2C,2,-3,0,nt,1,nt,nt,nt,
CC1C(=O)N2CCCc3cc(NC(=O)COc4ccc(Cl)cc4)cc1c32 (stereo not given),-1,0,0,-1,-8,nt,nt,nt,
Nc1cccc2c1C(=O)N(Cc1cccc(Cl)c1)C2=O,-77,-4,27*,0,-204,-12,4,-17,
CCOc1ccc(CCNC(=O)COC(=O)c2nc(Cl)ccc2Cl)cc1OCC,-2,-1,0,5,0,0,nt,nt,
O=C(c1ccco1)N1CCN(C(=O)c2cc3c(s2)-c2ccccc2OC3)CC1,i,5,23*,25,i,-1,4,-67,
Oc1ccccc1CNc1cccc2cccnc12,-11,4,1,19,-13,-5,nt,nt,
C#CCCC(=O)Nc1sc2c(c1-c1nc3ccccc3s1)CCN(C(C)C)C2,-110,nt,nt,nt,-341,nt,nt,nt,
CCCCN(C)C1=Nc2cccc3cccc1c23,-40,2,60*,33,-123,-2,12,12*,
SMILES,ADAM17 inh,rCAG RNA binder,KLK7 zymogen act,AHR activator,ADAM10 inh,GRIN3A LBD mod,proKLK7 act conf,EDANS interfere,others
COCCCNc1oc(/C=C/c2ccccc2)nc1C#N,i,-4,44*,9,i,3,57*,61*,
O=C(c1cc2c(ccc3ccccc32)oc1=O)N1CCCC1,i,0,24*,-12,i,-1,49*,53*,
COc1ccc(/C=C/C(=O)NC(=S)Nc2ccc(S(N)(=O)=O)cc2)cc1OC,-11,11,19*,-4,-21,-4,13*,17*,
CCN1CCN(Cc2c(O)ccc3c2O/C(=C\c2ccccc2)C3=O)CC1,-46,-15,42*,2,-101,1,25*,39*,
C[C@@H]1ON(C)[C@H]2C[C@H]3c4[nH]c5c(-c6cc(Cl)cc(Cl)c6)cccc5c4CCN3C(=O)[C@@H]12,-14,5,-2,nt,-57,nt,nt,nt,
CC(/C=C1\SC(=S)N(NC(=O)c2ccccc2C)C1=O)=C\c1ccccc1,1,17,0,-1,9,2,nt,nt,
COc1ccc(Cl)cc1C(=O)NNC(=S)NC(=O)c1cc(-c2ccccc2)nc2ccccc12,-2,3,-1,10,1,6,nt,nt,
O=C(CN1CCc2onc(-c3ccc(-n4cc(COc5ccc([N+](=O)[O-])cc5)nn4)cc3)c2C1=O)N1CCOCC1,-2,13,0,nt,-4,nt,nt,nt,
CC(C)Oc1cc2oc(=O)c3c(c2cc1Cl)CCC3,-29,-1,0,0,-103,2,nt,nt,
COc1cccc(NC(=O)C2CCN(c3cnccn3)CC2)c1,-12,-1,1,4,-18,1,nt,nt,
C[C@@H]1C=CCCO[C@]12C(=O)N(Cc1ccc(F)cc1)c1ccccc12,-7,-1,0,nt,-8,nt,nt,nt,
O=C(OCC(=O)N1CCCCC1)c1cc2ccccc2cc1O,-3,2,6,5,-11,-2,nt,nt,
COc1ccc(/C=C/C(=O)c2ccccc2)cc1COc1ccccc1F,-1,12,263*,1,0,-1,-17,80*,
COC(=O)C1=C(C)N(Cc2ccccc2C(F)(F)F)C(=NCc2ccccc2C(F)(F)F)NC1c1ccc(C(F)(F)F)cc1 (stereo not given),-2,1,0,nt,-8,nt,nt,nt,
COC(=O)[C@]12C[C@H](CC(=O)N3CCN(C(=O)c4ccco4)CC3)C(=O)N(Cc3ccccc3)C1=C[C@H](C1CCCC1)O[C@@H]2C,8,4,1,nt,3,nt,nt,nt,
COc1ccc(C(=O)NCC(=O)OCC(=O)c2ccc3c(c2)NC(=O)CO3)cc1,-7,6,0,1,-5,0,nt,nt,
